The values below come from PubChem BioAssay AID1851 (National Center for Advancing Translational Sciences (NCATS), 2009).

Among all 16,000 compounds or so, about 5,700 (36%) were called active. Roughly 24% stayed inconclusive and do not appear here. The list shows a part of the results. Unmarked numbers belong to inactive results. The call rests on the fitted dose curve; in most records, active means well fitted curve in the direction sought with a large enough effect; inconclusive means small, poorly fitted or top-dose-only effect, or effect the other way; inactive means no such curve, though single readings can be large or run the other way.
On the % scale 0 is the no-effect control and ±100 the full control effect.

In this assay the target is Cytochrome P450 1A2 (Homo sapiens) (UniProt P05177). The assay is described as follows: Cytochrome panel assay with activity outcomes. The conditions noted are these: recombinant CYP, pro-luciferin dealkylation, luminescence, p450-cyp1a2; series mostly up to 57.1 µM; activity, negative = inhibition: at the top concentration.
Chain of Cytochrome P450 1A2 (Homo sapiens) (P05177 whole entry, looked up): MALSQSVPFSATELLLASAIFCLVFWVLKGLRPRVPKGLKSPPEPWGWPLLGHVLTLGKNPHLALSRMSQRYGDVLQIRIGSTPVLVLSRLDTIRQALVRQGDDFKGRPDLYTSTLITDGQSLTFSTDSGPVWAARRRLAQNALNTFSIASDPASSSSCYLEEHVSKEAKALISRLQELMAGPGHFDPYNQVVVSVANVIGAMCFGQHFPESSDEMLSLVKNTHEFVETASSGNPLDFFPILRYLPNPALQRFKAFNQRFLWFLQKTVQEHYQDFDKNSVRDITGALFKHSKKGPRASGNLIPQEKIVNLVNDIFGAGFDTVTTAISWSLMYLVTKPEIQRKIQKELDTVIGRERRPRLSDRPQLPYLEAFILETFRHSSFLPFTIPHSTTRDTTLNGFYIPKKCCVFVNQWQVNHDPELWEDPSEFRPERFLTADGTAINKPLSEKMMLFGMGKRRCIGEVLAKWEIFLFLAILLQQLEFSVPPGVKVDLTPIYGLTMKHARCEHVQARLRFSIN
With `Cc1cc2c(s1)CCCCC(=O)N2`, the “activity, negative = inhibition” value is -20.4%.

For the compound `Cc1ccccc1C(=O)NC(C)c1ccc2c(c1)CCCC2` (centres undefined), the AC50 was 11.2 µM (active). In the case of `CNC(=S)N1CCN(c2cccc(OC)c2)CC1`, the half-maximal activity concentration (AC50) is 15.8 µM (active).

In the case of `C/C(=N/NS(=O)(=O)c1ccc(C)cc1)c1cccc(NC(=O)c2cccc(Cl)c2)c1`, the concentration at half-maximal activity (AC50) was 14.1 µM (active).

Take `COc1ccc(NC(=O)N(C2CCCCC2)C(C)c2cccnc2)c(OC)c1` (centres undefined): the AC50 was 14.1 µM (active).

For the compound `Clc1ccc2c(c1)C(c1cccs1)=NNC(c1cccnc1)=N2`, the AC50 is 3.16 µM (active).

For `COc1cccc(Cn2c(=O)c(-c3cccc(C#N)c3)nc3cnc(Nc4ccccc4)nc32)c1`, the “activity, negative = inhibition” value is 0.136%.

Regarding `COc1cccc(Nc2ncc3ncc(=O)n(C)c3n2)c1`, the concentration at half-maximal activity (AC50) is 1.58 µM (active).

Take `C/C(C[n+]1ccccc1)=N\N=C(N)N`: the “activity, negative = inhibition” value was -9.68% [at 11.4 µM].

On to `COCCn1c(=O)c(-c2cccs2)nc2cncnc21`, for which the AC50 is 3.16 µM (active).

`COC(=O)C1(Cc2ccccc2)C2c3cc(C(=O)N4CCCC4)n(Cc4ccc(OC(F)(F)F)cc4)c3CC2CN1C(=O)c1ccccc1` (centres undefined): the “activity, negative = inhibition” value is -14.3%.

As for `COc1cccc(-c2cc(NCc3cccnc3)ncn2)c1`, the AC50 is 0.631 µM (active).

Take `CO/N=C\[C@@H](NS(=O)(=O)c1ccc(C)cc1)[C@H](C)/C=C\CC(=O)OC`: the activity, negative = inhibition is -9.25% [at 11.4 µM].

For the compound `COC(=O)c1c(NC(=O)CC2Nc3ccccc3NC2=O)sc(C)c1C` (centres undefined), the AC50 was 10 µM (active).

Take `CC(C)CN1CCCC2(CCN(C(=O)c3cccc(F)c3)CC2)C1`: the “activity, negative = inhibition” value is 7.46%.

Consider `CCOc1cc(CNCCO)c(Cl)cc1OCC(=O)NCCc1ccccc1`, for which the AC50 was 6.31 µM (active).

On to `O=C(NCCCc1ccccc1)c1cccs1`, for which the AC50 is 11.2 µM (active).

In the case of `N#Cc1cccc(-c2cncnc2NCc2cccnc2)c1`, the concentration at half-maximal activity (AC50) was 5.01 µM (active).

`Cc1cc(C)c(NC(=O)CS(=O)CC(=O)NCCCc2ccccc2)c(C)c1` (centres undefined): the “activity, negative = inhibition” value was 0.118%.

For the compound `Cc1ccccc1OCC(=O)Nc1sc(C(=O)Nc2cccc(C)c2C)c(C)c1C#N`, the “activity, negative = inhibition” value is 7.9%.

Turning to `Cc1ccc(NC(=S)c2nc3ccccc3s2)cc1`, the AC50 was 0.562 µM (active).

Take `CC(=O)N1CCC2(CC1)CCN(c1ccc(-c3ccccc3)cc1)CC2`: the AC50 is 10 µM (active).

In the case of `C=N[C@H](C(=O)N[C@@H]1C(=O)N2[C@@H]1SC(C)(C)[C@@H]2C(=O)O)c1ccccc1`, the “activity, negative = inhibition” value is -11.1% [at 25.6 µM].

`Nc1n[nH]c2ccccc12`: the “activity, negative = inhibition” value was -9.07% [at 2.29 µM].

As for `COc1ccc(Cc2nnc(NC(=O)c3cccc([N+](=O)[O-])c3C)s2)cc1`, the “activity, negative = inhibition” value is 8.33%.

For `Cc1noc(C)c1-c1cc(Nc2ccccc2)ncn1`, the AC50 was 1.26 µM (active).

For the compound `COc1ccc(NC(=O)/C(=C\c2cc(OC)c(OC)cc2[N+](=O)[O-])NC(=O)c2ccccc2)cc1`, the “activity, negative = inhibition” value is 9.17%.

With `O=C1CSc2ccc(C(=O)NCCC3=CCCCC3)cc2N1`, the AC50 was 3.16 µM (active).

`CC(C)c1ccc(/C(C(=O)O)=C(\O)C(=O)O)cc1`: the activity, negative = inhibition was -18.6% [at 11.4 µM].

On to `O=C(Nc1ccc([N+](=O)[O-])cc1Cl)c1cc(Cl)ccc1O`, for which the AC50 was 1.26 µM (active).

On to `O=c1ccn(-c2cccc(C(F)(F)F)c2)nc1-c1ccn(-c2ccccc2F)n1`, for which the AC50 was 5.62 µM (active).

`CCNc1ncc2ncc(=O)n(Cc3cccs3)c2n1`: the AC50 was 2 µM (active).

In the case of `CN(C)c1ccc(-c2cncnc2NCc2cccs2)cc1`, the AC50 is 0.398 µM (active).

`C=CCSC[C@@H]1Nc2cc(Cl)c(S(N)(=O)=O)cc2S(=O)(=O)N1`: the activity, negative = inhibition was -13.5% [at 25.6 µM].

Consider `CN1CCC2(CC1)CCN(C(=O)c1ccncc1)CC2`, for which the “activity, negative = inhibition” value was 0.859%.

In general, AC50 refers to the concentration giving half of the maximal activity seen.

With `N[C@H](CCC(=O)NCS(=O)(=O)O)C(=O)O`, the “activity, negative = inhibition” value is -1.79%.

In the case of `Cc1cc2nnc(SCCCCN3C(=O)c4ccccc4C3=O)n2c2ccccc12`, the AC50 is 15.8 µM (active).

In the case of `CCOC(=O)CCc1c(C)nc2ncnn2c1C`, the “activity, negative = inhibition” value is -15.3%.

On to `CC(C)=C1C(=O)C(c2ccccc2)=C2CN3C(=O)N(CCc4ccccc4)C(=O)[C@]3(Cc3ccccc3)[C@H]21`, for which the “activity, negative = inhibition” value is -14.9%.

With `CCCCN1C(=O)C(NC(=O)c2cccnc2)(C(F)(F)F)C2=C1CC(C)(C)CC2=O` (centres undefined), the “activity, negative = inhibition” value is 3.24%.

For the compound `CC(C)(C)c1cccc(Oc2nn[nH]n2)c1`, the “activity, negative = inhibition” value was -3.32%.

Consider `CN1CCN(c2nc(-c3cccnc3)nc3ccccc23)CC1`, for which the AC50 is 3.16 µM (active).

For the compound `C=CCNc1sc(C(=O)c2ccc(C)cc2)c(N)c1C#N`, the AC50 was 1.78 µM (active).

Consider `O=c1[nH][nH]cc1C=Nc1ccccc1O`, for which the AC50 was 10 µM (active).

Regarding `NC(N)=NC(N)=Nc1ccc(S(=O)(=O)O)cc1`, the activity, negative = inhibition was -8.09% [at 11.4 µM].

Consider `COc1ccc(Oc2ncc3nc(-c4ccc(Cl)cc4)c(=O)n(C)c3n2)cc1`, for which the AC50 is 0.631 µM (active).

With `O=C(NCc1ccccn1)c1cc(-c2ccccc2Cl)on1`, the AC50 is 3.55 µM (active).

`Cc1ccc(-n2c(C)cc(/C=C(\C#N)C(=O)NCC3CCCO3)c2C)cc1` (centres undefined): the “activity, negative = inhibition” value is -16.2%.

Consider `N#Cc1cccc(-c2cc(NCc3ccccc3)ncn2)c1`, for which the AC50 is 1 µM (active).
